# Assay results as given in PubChem BioAssay.
# Several values for one entry are separate records, joined by “and”; a condition that tells them apart may be missing. Equal values may be shown once. Records with an inconclusive call do not appear. For part of these data: Entries with a potency or affinity are not part of this list. Activity calls are given as the source filed them. Unless noted, no stated cut-off is given here; in the data, active means inhibition above about 80%; inactive means the rest.
# Assays:
# [1] = modifiers of HSF1 nuclear foci, imaging, Selleck Cancer Library (AID 1347162; in the data active means plate-normalised HSF1 focus index below about 0.46); settings: human cells, at 10 µM; SSMD: measured here: HSF1 foci SSMD mean; cell count: measured here: cell number; plate-normalised HSF1 focus index: stronger effect = lower value
# [2] = system: Neuropilin-2 / VEGF-C interaction (human); test: inhibitors of NRP2–VEGF-C binding, biochemical, microplate binding format, z-score (AID 743281; call rule not given here); settings: microplate NRP2/VEGF-C binding assay; stronger effect = lower value
# [3] = protection against mutant huntingtin cytotoxicity, PC12 cells, LDH release (AID 1610); settings: PC12 mutant huntingtin toxicity, final LDH at 4 uM, stronger effect = lower value
# [4] = growth inhibition of DIPG glioma cells, dose response, cell-based, SU-DIPG-XIII, MIPE5.0, CellTiter-Glo, qHTS (AID 1347064; cut-off not given, nearly all actives have AC50 up to about 23 µM;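 on AC50: cells exposed to compound for 48 hours before the viability read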); settings: SU-DIPG-XIII viability, CellTiter-Glo ATP luminescence
# [5] = LFS_MB_1R medulloblastoma cell growth inhibition, synergistic combos for chromothripsis tumors, cisplatin or BGB combos (AID 1671452); settings: LFS_MB_1R medulloblastoma cells, stronger effect = higher value;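 further: cells exposed for 96 hours before readout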
# [6] = CRL2098 osteosarcoma cell growth inhibition, synergistic combos for chromothripsis tumors, BGB or cisplatin IC20 combos (AID 1671454); settings: CRL2098 osteosarcoma cells, drug combinations, stronger effect = higher value;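 further: cells exposed for 96 h before readout; 0% = vehicle DMSO and 100% = killing by high DMSO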
# [7] = HD-MB03 medulloblastoma cell growth inhibition, synergistic combos for chromothripsis tumors, BGB or cisplatin IC20 combos (AID 1671455; in the data active means inhibition above about 83%;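 further: 0% = vehicle DMSO and 100% = high DMSO as cytotoxic control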); settings: HD-MB03 medulloblastoma cells, stronger effect = higher value
# [8] = UWB1.289 ovarian carcinoma cell growth inhibition, synergistic combos for chromothripsis tumors, BGB or cisplatin combos (AID 1671456); settings: UWB1.289 ovarian carcinoma cells, stronger effect = higher value;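 further: cells exposed to compound for four days; 0% = vehicle DMSO and 100% = killing by high DMSO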
# [9] = LFS_MB_2R medulloblastoma cell growth inhibition, synergistic combos for chromothripsis tumors, cisplatin combos (AID 1671457); settings: LFS_MB_2R medulloblastoma cells, stronger effect = higher value;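 further: cells exposed to compound for four days before readout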
# [10] = MDA-MB-436 breast carcinoma cell growth inhibition, synergistic combos for chromothripsis tumors, BGB or cisplatin combos (AID 1671458; call rule not given here;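 further: cells exposed for 96 hours; 0% = vehicle DMSO and 100% = killing by high DMSO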); settings: MDA-MB-436 breast carcinoma growth inhibition, drug combinations, stronger effect = higher value
# [11] = UWB1.289_BRCA1 ovarian cancer growth, cell-based, BGB or cisplatin combinations (AID 1671459); settings: UWB1.289 BRCA1 ovarian carcinoma, drug combinations, stronger effect = higher value
# [12] = human astrocyte viability loss, single and combined drugs, cytotoxicity control for chromothriptic childhood tumor combination screen, cell-based, BGB or cisplatin IC20 combos (AID 1671460); settings: Human astrocytes, drug combinations, stronger effect = higher value;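 further: cells exposed to compounds for 96 hours before viability readout; 0% = vehicle and 100% = killing control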
# [13] = growth inhibition of BT084 medulloblastoma cells, cell-based, ICGC_MB145, cisplatin and BGB IC40 combos (AID 1671461); settings: drug combinations, stronger effect = higher value;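 further: cells exposed to drugs for 96 hours; 0% = vehicle DMSO and 100% = high DMSO full killing control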
# [14] = growth inhibition of RCMB18 medulloblastoma cells, cell-based, cisplatin and BGB IC40 combos (AID 1671462); settings: stronger effect = higher value;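 further: cells exposed to compound for four days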
# [15] = growth inhibition of CRL1545 osteosarcoma cells, cell-based, cisplatin and BGB IC20 combos (AID 1671464); settings: stronger effect = higher value;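 further: cells exposed to compound for 96 hours before readout; 0% = vehicle DMSO and 100% = high DMSO killing control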
# [16] = inhibitors of Cryptococcus chitosan production, flow cytometry, Cibacron Brilliant Red staining (AID 1347148; call rule not given here;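 further: compound exposure lasted three days at 37 degrees C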); settings: Cryptococcus neoformans chitosan, stronger effect = lower value; at 10 µM unless noted
# [17] = target: Calcium-dependent protein kinase 1 (Plasmodium falciparum (isolate 3D7)) (UniProt P62344); test: PfCDPK1 kinase inhibitors, biochemical, TCAMS library (AID 1159585; cut-off not given, nearly all actives have IC50 up to about 0.98 µM;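 further: inhibitors leave more ATP so luminescence rises with inhibition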); settings: recombinant PfCDPK1, Kinase-Glo ATP depletion luminescence
# [18] = target: Plasmodium falciparum protein kinase 6 (PK6, PF3D7_1337100) (UniProt Q8IDW1); test: PfPK6 kinase inhibitors, biochemical, TCAMS library (AID 1159586; call rule not given here); settings: recombinant PfPK6, Kinase-Glo ATP depletion luminescence
# [19] = target: Protein kinase 7 (PK7), Plasmodium falciparum 3D7 (PF3D7_0213400) (UniProt Q7YTF7); test: inhibition of Plasmodium PK7 catalytic activity – biochemical, TCAMS antimalarial set, Kinase-Glo luminescence (AID 1159587; call rule not given here); settings: recombinant PfPK7, Kinase-Glo ATP depletion luminescence
# [20] = target: Calcium-dependent protein kinase 4 (Plasmodium falciparum (isolate 3D7)) (UniProt Q8IBS5); test: PfCDPK4 kinase inhibitors, biochemical, TCAMS library (AID 1159588; cut-off not given, nearly all actives have IC50 up to about 0.91 µM); settings: recombinant PfCDPK4, Kinase-Glo ATP depletion luminescence
# [21] = measured here: combination with BGB IC40, at 0.05 µM
# [22] = measured here: combination with cisplatin, at 0.5 µM
# [23] = measured here: combination with cisplatin, at 5 µM
# [24] = measured here: combination with BGB at IC20, at 0.5 µM
# [25] = measured here: combination with cisplatin at IC20, at 0.5 µM
# [26] = measured here: combo with BGB at IC20, at 0.5 µM
# [27] = measured here: combo with cisplatin at IC20, at 0.5 µM
# [28] = measured here: inhibition with BGB combination, at 0.05 µM
# [29] = measured here: inhibition with cisplatin combination, at 0.05 µM
# [30] = measured here: BGB combination, at 0.5 µM
# [31] = measured here: BGB combination, at 5 µM
# [32] = measured here: cisplatin combination, at 0.5 µM
# [33] = measured here: cisplatin combination, at 5 µM
# [34] = BGB combination, concentration series, at 5 µM
# [35] = cisplatin combination, concentration series, at 5 µM
# [36] = measured here: combo with BGB IC20, at 0.5 µM
# [37] = measured here: combo with cisplatin IC20, at 0.5 µM
# [38] = cisplatin combination, at 0.5 µM
# [39] = measured here: BGB IC40 combination 0.05 uM, at 0.05 µM
# [40] = measured here: BGB IC40 combination, at 0.05 µM
# [41] = measured here: with BGB IC20 combination, at 0.5 µM
# [42] = measured here: with cisplatin IC20 combination, at 0.5 µM
# Chain of Plasmodium falciparum protein kinase 6 (PK6, PF3D7_1337100) (Q8IDW1 1-305): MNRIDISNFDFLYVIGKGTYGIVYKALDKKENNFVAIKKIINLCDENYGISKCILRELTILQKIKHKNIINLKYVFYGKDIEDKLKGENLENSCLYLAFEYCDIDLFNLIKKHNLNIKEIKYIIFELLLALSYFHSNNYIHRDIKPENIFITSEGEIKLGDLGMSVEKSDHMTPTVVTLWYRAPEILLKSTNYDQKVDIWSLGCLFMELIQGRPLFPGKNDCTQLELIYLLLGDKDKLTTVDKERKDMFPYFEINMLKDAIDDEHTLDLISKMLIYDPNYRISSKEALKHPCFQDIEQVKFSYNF
# Chain of Calcium-dependent protein kinase 4 (Plasmodium falciparum (isolate 3D7)) (Q8IBS5 whole entry, looked up): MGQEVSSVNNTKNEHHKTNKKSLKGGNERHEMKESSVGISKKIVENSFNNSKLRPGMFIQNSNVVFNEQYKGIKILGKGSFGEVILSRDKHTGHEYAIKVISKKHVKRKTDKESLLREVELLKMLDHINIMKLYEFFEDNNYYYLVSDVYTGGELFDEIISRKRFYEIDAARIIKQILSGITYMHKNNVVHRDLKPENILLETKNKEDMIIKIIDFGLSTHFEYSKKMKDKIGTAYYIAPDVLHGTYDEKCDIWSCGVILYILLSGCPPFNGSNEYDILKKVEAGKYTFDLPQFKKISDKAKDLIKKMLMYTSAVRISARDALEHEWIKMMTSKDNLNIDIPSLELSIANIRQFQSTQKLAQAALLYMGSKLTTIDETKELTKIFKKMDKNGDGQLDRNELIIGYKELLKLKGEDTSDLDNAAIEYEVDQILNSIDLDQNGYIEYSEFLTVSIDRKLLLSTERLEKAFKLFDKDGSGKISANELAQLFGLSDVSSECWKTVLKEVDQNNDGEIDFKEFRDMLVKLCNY
# Chain of Protein kinase 7 (PK7), Plasmodium falciparum 3D7 (PF3D7_0213400) (Q7YTF7 1-343): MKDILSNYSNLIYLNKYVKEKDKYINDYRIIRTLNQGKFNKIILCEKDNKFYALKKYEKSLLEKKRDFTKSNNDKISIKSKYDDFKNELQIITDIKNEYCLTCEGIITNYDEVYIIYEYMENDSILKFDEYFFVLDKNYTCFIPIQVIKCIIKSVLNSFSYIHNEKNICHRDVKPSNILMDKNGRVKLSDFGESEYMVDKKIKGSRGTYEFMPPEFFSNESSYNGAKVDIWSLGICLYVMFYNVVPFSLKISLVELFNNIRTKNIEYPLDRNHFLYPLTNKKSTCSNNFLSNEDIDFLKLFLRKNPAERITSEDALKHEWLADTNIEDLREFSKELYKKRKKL
# Chain of Calcium-dependent protein kinase 1 (Plasmodium falciparum (isolate 3D7)) (P62344 whole entry, looked up): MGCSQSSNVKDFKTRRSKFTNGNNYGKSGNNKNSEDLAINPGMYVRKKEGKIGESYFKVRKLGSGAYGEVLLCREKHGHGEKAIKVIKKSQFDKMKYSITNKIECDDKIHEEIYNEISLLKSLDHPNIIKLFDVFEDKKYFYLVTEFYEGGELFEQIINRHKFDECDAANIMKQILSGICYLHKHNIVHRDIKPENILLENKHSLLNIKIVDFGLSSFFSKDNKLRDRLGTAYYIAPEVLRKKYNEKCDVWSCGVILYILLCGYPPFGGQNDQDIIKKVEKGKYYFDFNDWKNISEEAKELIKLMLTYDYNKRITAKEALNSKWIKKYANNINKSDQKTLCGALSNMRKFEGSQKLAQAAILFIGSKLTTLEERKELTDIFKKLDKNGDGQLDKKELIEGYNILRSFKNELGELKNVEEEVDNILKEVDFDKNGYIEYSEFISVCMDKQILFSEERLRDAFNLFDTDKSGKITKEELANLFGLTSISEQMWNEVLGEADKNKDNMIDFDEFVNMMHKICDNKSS
smiles,measurement,setting,value
CCC1(c2ccc(N)cc2)CCC(=O)NC1=O (centres undefined),SSMD,[1],1.46
same,cell count,[1],7280
same,plate-normalised HSF1 focus index,[1],1.05 (inactive)
COc1ccc(C(CN(C)C)C2(O)CCCCC2)cc1 (centres undefined),z-score,[2],0.57 (inactive)
CN(C)[C@@H]1C(=O)C(C(N)=O)=C(O)[C@@]2(O)C(=O)C3=C(O)c4c(O)cccc4[C@@](C)(O)[C@H]3[C@H](O)[C@@H]12,normalised LDH release,[3],0.818
same,outcome,[4],inactive
N[C@@H](Cc1ccc(N(CCCl)CCCl)cc1)C(=O)O,AC50,[4],18.6 µM (active)
same,SSMD,[1],1.42
same,cell count,[1],7340
same,plate-normalised HSF1 focus index,[1],1.09 (inactive)
O=C(O)CCCc1ccc(N(CCCl)CCCl)cc1,inhibition,[5]; at 0.5 µM,1.38% (inactive)
same,inhibition,[5]; [21],-18.1%
same,inhibition,[5]; [22],34.7%
same,inhibition,[5]; [23],17.9%
same,inhibition,[6]; at 0.5 µM,-43.4% (inactive)
same,inhibition,[6]; [24],-73.2%
same,inhibition,[6]; [25],-65.8%
same,inhibition,[7]; at 0.5 µM,-3.23% (inactive)
same,inhibition,[7]; [26],-9.02%
same,inhibition,[7]; [27],0.904%
same,inhibition,[8]; at 0.5 µM,-7.41% (inactive)
same,inhibition,[8]; [28],-22.1%
same,inhibition,[8]; [29],-7.19%
same,inhibition,[9]; at 0.5 µM,-24.2% (inactive)
same,inhibition,[9]; [22],-24.7%
same,inhibition,[9]; [23],-25.9%
same,inhibition,[10]; at 0.5 µM,-23.5% (inactive)
same,inhibition,[10]; [30],-17.2%
same,inhibition,[10]; [31],-7.5%
same,inhibition,[10]; [32],-37.9%
same,inhibition,[10]; [33],-2.83%
same,inhibition,[11]; [34],-9.82%
same,inhibition,[11]; at 0.5 µM,-20.2% (inactive)
same,inhibition,[11]; [35],4.66%
same,inhibition,[12]; at 0.5 µM,-13.8% (inactive)
same,inhibition,[12]; [36],-14.7%
same,inhibition,[12]; [37],-9.75%
same,inhibition,[13]; at 0.5 µM,-18.3% (inactive)
same,inhibition,[13]; [38],-2.56%
same,inhibition,"[13]; cisplatin combination, at 5 µM",-9.03%
same,inhibition,[13]; [39],37.2%
same,inhibition,"[13]; single agent, at 5 µM",-26.4%
same,inhibition,[14]; at 0.5 µM,-21.5% (inactive)
same,inhibition,"[14]; cisplatin combo, at 5 µM",-8.27%
same,inhibition,[14]; [40],-18.3%
same,inhibition,[14]; [22],-40%
same,inhibition,"[14]; single agent, at 5 µM",-21%
same,inhibition,[15]; at 0.5 µM,-17.8% (inactive)
same,inhibition,[15]; [41],-15.9%
same,inhibition,[15]; [42],-18.8%
same,inhibition,"[15]; single agent, at 0.05 µM",15.9%
same,inhibition,"[15]; single agent, at 5 µM",10.1%
O=c1[nH]c2ccccc2n1C1CCN(CCCC(c2ccc(F)cc2)c2ccc(F)cc2)CC1,normalised LDH release,[3],0.918
same,fold fluorescence,[16],5.15 [at 108.3 µM] (inactive)
O=c1[nH]c2ccccc2n1CCCN1CCC(n2c(=O)[nH]c3cc(Cl)ccc32)CC1,outcome,[4],inactive
CC(NC(C)(C)C)C(=O)c1cccc(Cl)c1 (centres undefined),z-score,[2],-0.243 (inactive) and -0.0135 (inactive)
C[C@@H]1C[C@@H]([C@H](O)CC2CC(=O)NC(=O)C2)C(=O)[C@@H](C)C1,normalised LDH release,[3],0.469
same,outcome,[17],inactive
same,outcome,[18],inactive
same,outcome,[19],inactive
same,outcome,[20],inactive
same,fold fluorescence,[16],9.32 [at 177.7 µM] (inactive)
O=C(O)c1nn(Cc2ccc(Cl)cc2Cl)c2ccccc12,SSMD,[1],0.502
same,cell count,[1],6570
same,plate-normalised HSF1 focus index,[1],1.03 (inactive)
Clc1ccc(CO/N=C(\Cn2ccnc2)c2ccc(Cl)cc2Cl)c(Cl)c1,outcome,[2],inactive
CN1C(=O)CCS(=O)(=O)C1c1ccc(Cl)cc1 (centres undefined),outcome,[4],inactive
C=C(C)[C@H]1Cc2c(ccc3c2O[C@@H]2COc4cc(OC)c(OC)cc4[C@@H]2C3=O)O1,AC50,[4],8.33 µM (active)
O=P1(N(CCCl)CCCl)NCCCO1 (centres undefined),outcome,[4],inactive
same,SSMD,[1],1.32
same,cell count,[1],7410
same,plate-normalised HSF1 focus index,[1],1.05 (inactive)
same,inhibition,[5]; at 0.5 µM,-27.2% (inactive) and -18.7% (inactive)
same,inhibition,[5]; [21],-28.1% and -17.9%
same,inhibition,[5]; [22],-62% and -22.2%
same,inhibition,[5]; [23],-58.8% and -8.04%
same,inhibition,[6]; at 0.5 µM,-64.7% (inactive) and -26.3% (inactive)
same,inhibition,[6]; [24],-52.1% and -36.9%
same,inhibition,[6]; [25],-105% and -14.6%
same,inhibition,[7]; at 0.5 µM,-15.6% (inactive) and -8.72% (inactive)
same,inhibition,[7]; [26],-13.1% and -5.67%
same,inhibition,[7]; [27],-23.9% and -12.6%
same,inhibition,[8]; at 0.5 µM,-11% (inactive) and -0.72% (inactive)
same,inhibition,[8]; [28],0.467% and -11.6%
same,inhibition,[8]; [29],-17.5% and -3.57%
same,inhibition,[9]; at 0.5 µM,-8.87% (inactive) and -10.9% (inactive)
same,inhibition,[9]; [22],-12.2% and -3.73%
same,inhibition,[9]; [23],-12% and -15.2%
same,inhibition,[10]; at 0.5 µM,-6.84% (inactive) and -18.8% (inactive)
same,inhibition,[10]; [30],-4.29% and -16.7%
same,inhibition,[10]; [31],-11.8% and -7.83%
same,inhibition,[10]; [32],-1.92% and -34.6%
same,inhibition,[10]; [33],-42.1% and -18.1%
same,inhibition,[11]; [34],-8.88% and 6.63%
same,inhibition,[11]; at 0.5 µM,-10.4% (inactive) and -3.19% (inactive)
same,inhibition,[11]; [35],-43.5% and 10.9%
same,inhibition,[12]; at 0.5 µM,1.59% (inactive) and 8.63% (inactive)
same,inhibition,[12]; [36],0.13% and 3.09%
same,inhibition,[12]; [37],6.54% and 14.4%
same,inhibition,[13]; at 0.5 µM,-9.95% (inactive) and -11.7% (inactive)
same,inhibition,[13]; [38],-36.8% and -12%
same,inhibition,"[13]; cisplatin combination, at 5 µM",-1.57% and -57.3%
same,inhibition,[13]; [39],-19.2% and 1.38%
same,inhibition,"[13]; single agent, at 5 µM",-9.56% and -21.4%
same,inhibition,[14]; at 0.5 µM,-4.96% (inactive) and -6.79% (inactive)
same,inhibition,"[14]; cisplatin combo, at 5 µM",-39% and 8.55%
same,inhibition,[14]; [40],-12.6% and 10%
same,inhibition,[14]; [22],-20.8% and 7.02%
same,inhibition,"[14]; single agent, at 5 µM",-6.86% and -4.77%
same,inhibition,[15]; at 0.5 µM,-20.8% (inactive) and -21.4% (inactive)
same,inhibition,[15]; [41],-33.7% and 3.63%
same,inhibition,[15]; [42],-16.2% and -34%
same,inhibition,"[15]; single agent, at 0.05 µM",-25% and -2.49%
same,inhibition,"[15]; single agent, at 5 µM",10.9% and -41%
